# Results reported in the supplement of paper PMC8728848.
# This excerpt belongs to a sample that is enriched for the strongest signals.
# B1: PX9937A-bvu-521-23-521 (Bacteroides vulgatus) (protein)
# chain: LDLAPEDYYGAGNFWKEASQPKAFMLGLHAQLRSYYDMFYTLGELRGGTQRVGTSSLNTSLNYADIRSQNISEDIPGISNWNGLYSPIMQVNHFIQEVENGCTFLDDATRSRYLGQAYGMRALYYFMLYRTFGGVPLITKVDILDGKPSADKFYVERATPEATMEFIKADINKSENYFGNNTSFDAYDWSRYATLMLKAEIYMWAAKVSITGFTATGATDLQTAKTALSGIIGHFELMDNFASIFSCDNKKNTEIIFAMPFIEGEASNDGGRFLYQDAVFLGQAYGRNGKVIEKDTLNLKGTGGVFRDEYTEDFWKTFKEGDSRRDATFMEYYMKNDNGTLSEFGCVMKKRIGTINSNDNRIYISDIPVYRYADALLMMAEIENGLNNPCASYINEVRKRAYGDTFEENKYTEGSYAENELAILQERDKEFVSEGKRWFDVLRMHDASGRSLVFSANANYPGTNPILGTEEAYKMLWPVNIGTLNVNPLLTQTPGYGKK
# Key:
# Assay in all cases: glycan array binding signal (z-score within array); higher = stronger binding
# Conditions in all cases: glycan notation: IUPAC condensed, linker removed
# [1] = biological target: Fuc(a1-2)Gal(b1-3)GlcNAc
# Outline: (§1)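 Columns mapping to the same glycan were averaged after glycan names were converted to IUPAC-condensed notation. The data come from 3228 arrays in the Consortium for Functional Glycomics database, limited to those with an available protein sequence. Binding is reported as a within-array Z-score averaged across arrays of one protein sequence and across linkers.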
# [2] = biological target: Fuc(a1-2)Gal(b1-4)GlcNAc(b1-2)Man(a1-3)[Fuc(a1-2)Gal(b1-4)GlcNAc(b1-2)Man(a1-6)]Man(b1-4)GlcNAc(b1-4)[Fuc(a1-6)]GlcNAc
# Outline: as §1
# [3] = biological target: Fuc(a1-2)Gal(b1-4)GlcNAc(b1-3)Gal(b1-4)GlcNAc(b1-2)Man(a1-3)[Fuc(a1-2)Gal(b1-4)GlcNAc(b1-3)Gal(b1-4)GlcNAc(b1-2)Man(a1-6)]Man(b1-4)GlcNAc(b1-4)GlcNAc
# Outline: as §1
# [4] = biological target: Fuc(a1-2)Gal(b1-4)GlcNAc(b1-3)[Fuc(a1-3)[Gal(b1-4)]GlcNAc(b1-6)]Gal(b1-4)Glc
# Outline: as §1
# [5] = biological target: Fuc(a1-2)Gal3S(b1-4)GlcNAc
# Outline: as §1
# [6] = biological target: Fuc(a1-2)[Gal(a1-3)]Gal(b1-3)GalNAc(b1-3)Gal(a1-4)Gal(b1-4)Glc
# Outline: as §1
# [7] = biological target: Fuc(a1-2)[Gal(a1-3)]Gal(b1-4)GlcNAc(b1-2)Man(a1-3)[Fuc(a1-2)[Gal(a1-3)]Gal(b1-4)GlcNAc(b1-2)Man(a1-6)]Man(b1-4)GlcNAc(b1-4)GlcNAc
# Outline: as §1
# [8] = biological target: Fuc(a1-2)[Gal(a1-3)]Gal(b1-4)GlcNAc(b1-3)GalNAc
# Outline: as §1
# [9] = biological target: Fuc(a1-2)[Gal(a1-3)]Gal(b1-4)[Fuc(a1-3)]GlcNAc(b1-3)GalNAc
# Outline: as §1
# [10] = biological target: Fuc(a1-2)[GalNAc(a1-3)]Gal(b1-4)GlcNAc(b1-3)[Fuc(a1-2)[GalNAc(a1-3)]Gal(b1-4)GlcNAc(b1-6)]GalNAc
# Outline: as §1
# [11] = biological target: Fuc(a1-2)[GalNAc(a1-3)]Gal(b1-4)GlcNAc(b1-6)GalNAc
# Outline: as §1
# [12] = biological target: Fuc(a1-2)[GalNAc(a1-4)]Gal(b1-4)GlcNAc
# Outline: as §1
# [13] = biological target: Gal(a1-3)Gal(b1-4)GlcNAc(b1-2)Man(a1-3)[Gal(a1-3)Gal(b1-4)GlcNAc(b1-2)Man(a1-6)]Man(b1-4)GlcNAc(b1-4)GlcNAc
# Outline: as §1
# [14] = biological target: Gal(a1-3)Gal(b1-4)[Fuc(a1-3)]GlcNAc(b1-2)Man(a1-3)[Gal(a1-3)Gal(b1-4)[Fuc(a1-3)]GlcNAc(b1-2)Man(a1-6)]Man(b1-4)GlcNAc(b1-4)GlcNAc
# Outline: as §1
# [15] = biological target: Gal(a1-3)[Gal(a1-4)]Gal(b1-4)GlcNAc
# Outline: as §1
# [16] = biological target: Gal(b1-3)GlcNAc
# Outline: as §1
# [17] = biological target: Gal(b1-3)GlcNAc(b1-2)Man
# Outline: as §1
# [18] = biological target: Gal(b1-3)GlcNAc(b1-3)Gal(b1-4)GlcNAc(b1-2)Man(a1-3)[Gal(b1-3)GlcNAc(b1-3)Gal(b1-4)GlcNAc(b1-2)Man(a1-6)]Man(b1-4)GlcNAc(b1-4)GlcNAc
# Outline: as §1
# [19] = biological target: Gal(b1-4)GlcNAc(b1-2)[Gal(b1-4)GlcNAc(b1-6)]Man(a1-6)[Gal(b1-4)GlcNAc(b1-2)Man(a1-3)]Man(b1-4)GlcNAc(b1-4)GlcNAc
# Outline: as §1
# [20] = biological target: Gal(b1-4)GlcNAc(b1-3)Gal(b1-4)GlcNAc(b1-3)Gal(b1-4)GlcNAc(b1-3)Gal(b1-4)GlcNAc(b1-3)Gal(b1-4)GlcNAc(b1-2)Man(a1-3)[Gal(b1-4)GlcNAc(b1-3)Gal(b1-4)GlcNAc(b1-3)Gal(b1-4)GlcNAc(b1-3)Gal(b1-4)GlcNAc(b1-3)Gal(b1-4)GlcNAc(b1-2)Man(a1-6)]Man(b1-4)GlcNAc(b1-4)GlcNAc
# Outline: as §1
# [21] = biological target: Gal(b1-4)GlcNAc(b1-6)[Gal(b1-3)]GalNAc
# Outline: as §1
# [22] = biological target: Gal(b1-4)GlcNAc(b1-6)[Gal(b1-4)GlcNAc(b1-3)]GalNAc
# Outline: as §1
# [23] = biological target: Gal(b1-4)GlcNAc6P
# Outline: as §1
# [24] = biological target: Gal3S(b1-3)GalNAc
# Outline: as §1
# [25] = biological target: Gal3S(b1-4)[Fuc(a1-3)]GlcNAc6S
# Outline: as §1
# [26] = biological target: Gal6S(b1-3)GlcNAc6S
# Outline: as §1
binder,measurement,setting,value
B1,glycan array binding signal (z-score),[1],-0.251
same,glycan array binding signal (z-score),[2],0.307
same,glycan array binding signal (z-score),[3],0.158
same,glycan array binding signal (z-score),[4],-0.083
same,glycan array binding signal (z-score),[5],-0.223
same,glycan array binding signal (z-score),[6],-0.525
same,glycan array binding signal (z-score),[7],0.549
same,glycan array binding signal (z-score),[8],-0.367
same,glycan array binding signal (z-score),[9],-0.237
same,glycan array binding signal (z-score),[10],-0.334
same,glycan array binding signal (z-score),[11],0.027
same,glycan array binding signal (z-score),[12],-0.319
same,glycan array binding signal (z-score),[13],0.763
same,glycan array binding signal (z-score),[14],6.91
same,glycan array binding signal (z-score),[15],2.4
same,glycan array binding signal (z-score),[16],-0.312
same,glycan array binding signal (z-score),[17],-0.189
same,glycan array binding signal (z-score),[18],-0.279
same,glycan array binding signal (z-score),[19],4.26
same,glycan array binding signal (z-score),[20],2.53
same,glycan array binding signal (z-score),[21],6.72
same,glycan array binding signal (z-score),[22],0.459
same,glycan array binding signal (z-score),[23],0.719
same,glycan array binding signal (z-score),[24],-0.408
same,glycan array binding signal (z-score),[25],-0.018
same,glycan array binding signal (z-score),[26],-0.386
